Screens deposited in PubChem by several laboratories.
Most compounds without a hit are left out; they make up all but 27% or so of the library.
CYP2C19 inh: inhibitors of human CYP2C19; CYP2C19 Supersomes, luciferin-H EGE luminescence, 30 min; inhibition, % at 5 µM; AID 778; P33261; hit rate 21% among 96,000;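 active = CYP2C19 inhibition above a set limit at 5 µM in the primary screen, cut at about 50% in these data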;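 note: plate controls were negative control wells for no effect and 2.5 mM tranylcypromine positive control for full effect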
CYP2C9 inhib: blocks human cytochrome P450 2C9; hit rate 20% among 96,000; P11712; AID 777; inhibition, % at 5 µM; CYP2C9 Supersomes, luciferin-H conversion, luminescence;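 active = blocking of liver enzyme CYP2C9 beyond about 50% at 5 µM, limit read from the data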
sEH act: activators of human soluble epoxide hydrolase. P34913. purified human sEH enzymatic activity, activator screen. activation, % at 2 µM. hit rate 0.04% among 91,000; in the data active = activation above about 37%
Target sequence (P34913 whole entry, looked up): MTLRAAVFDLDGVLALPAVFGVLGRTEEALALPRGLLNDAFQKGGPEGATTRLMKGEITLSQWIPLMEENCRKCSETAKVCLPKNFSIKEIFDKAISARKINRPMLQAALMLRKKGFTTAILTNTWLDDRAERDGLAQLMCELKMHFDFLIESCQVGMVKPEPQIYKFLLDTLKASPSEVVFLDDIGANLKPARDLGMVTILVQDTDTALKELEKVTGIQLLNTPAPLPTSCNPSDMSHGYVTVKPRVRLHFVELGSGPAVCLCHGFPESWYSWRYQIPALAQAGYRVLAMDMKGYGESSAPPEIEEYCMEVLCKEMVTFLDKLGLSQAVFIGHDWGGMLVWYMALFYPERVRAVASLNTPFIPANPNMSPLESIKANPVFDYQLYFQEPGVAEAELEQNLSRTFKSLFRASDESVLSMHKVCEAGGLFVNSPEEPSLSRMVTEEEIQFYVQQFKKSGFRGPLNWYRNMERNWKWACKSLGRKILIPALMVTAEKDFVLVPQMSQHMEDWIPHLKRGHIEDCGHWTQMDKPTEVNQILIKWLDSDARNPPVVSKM
CYP2C19 activ: activators of human cytochrome P450 2C19. recombinant CYP2C19, luciferin-H EGE luminescence; hits give high values; 0 = fully inhibited enzyme, 1 = untreated enzyme. P33261. activation factor at 5 µM. 96,000 tested, under 10 active. AID 1025;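 active = activation factor of at least 2 at 5 µM in the primary screen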;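 note: 0 = wells with 2.5 mM tranylcypromine and 1 = vehicle-only wells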
sEH inhibitor: soluble epoxide hydrolase (human) inhibition; P34913; recombinant human sEH enzymatic activity assay; inhibition, % at 2 µM; hit rate 0.34% among 91,000; AID 707; in the data active = inhibition above about 80%
CYP2C9 act: activators of human CYP2C9. P11712. recombinant CYP2C9, luciferin-H conversion, luminescence; hits give high values; factor 1 = untreated enzyme, 0 = blocked. activation factor at 5 µM. hit rate 1.4% among 96,000. AID 1024;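 active = activation factor of 2 or more for CYP2C9 at a 5 µM dose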;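 note: 0 = sulfaphenazole-blocked wells and 1 = vehicle-only wells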
* = called active by the depositor; · = no result shown.

SMILES	CYP2C19 inh	CYP2C9 inhib	sEH act	CYP2C19 activ	sEH inhibitor	CYP2C9 act
CC1(C)CNC(=O)c2sc(N3CCCCC3)nc2C1	6.4	-0.6	-10.4	0.9	11.4	1
c1ccc2c(c1)nc(N1CCOCC1)c1c3ccccc3[nH]c21	15.2	15.4	0.0	0.8	0.5	0.8
Cc1nc(C(=O)Nc2cccc(Cl)c2Cl)nn1-c1cc(OC(C)C)c(Cl)cc1Cl	-5.6	82.5*	1.4	1.1	0.9	0.2
COC(=O)c1ccccc1NC(=O)c1ccc(Cn2cc(Cl)cn2)o1	50.4*	-32.6	-16.1	0.5	18.9	1.3
O=C(COc1ccccc1Cl)NCc1ccncc1	94.1*	77.5*	·	0.1	·	0.2
COC(=O)NCCOc1nc(N(C)C)nc(N(C)C)n1	0.3	-1.8	-2.8	1	6.1	1
CCOC(=O)C1=NN(c2cccc(Cl)c2)C2=NC(C)=C(C(=O)OC)C(c3cccs3)N12 (stereo unspecified)	·	·	-0.4	·	3.6	·
COc1ccccc1C(=O)N1CCN(c2cccc(C(F)(F)F)c2)CC1	92.4*	68.2*	-0.5	0.1	1.1	0.3
CCCSC(=O)N(CC)CC(=O)Nc1c(CC)cccc1CC	65.5*	61.8*	11.3	0.3	-7.9	0.4
CC(C)CNC(=O)COc1ccc2c3c(c(=O)oc2c1)CCC3	48.5	76.4*	1.9	0.5	1.0	0.2
CCOc1ccc(-c2nnc(-c3ccccc3)o2)cc1	·	·	-5.5	·	10.8	·
C/C(N)=C(/C#N)C(=O)COC(=O)C1CCC(C(C)(C)C)CC1 (stereo unspecified)	89.6*	84.0*	-21.3	0.1	22.4	0.2
COc1ccc(C2CC(C(F)(F)F)n3nc(C(=O)Nc4ccc5c(c4)OCO5)cc3N2)cc1 (stereo unspecified)	10.8	38.2	-7.5	0.9	5.7	0.6
COc1ccccc1-c1nnc2sc(-c3cc4ccccc4o3)nn12	33.2	34.5	-6.7	0.7	6.3	0.7
Cc1cccc(C)c1NC(=O)N1CCN(C2CCCCC2)CC1	·	·	7.4	·	-8.4	·
COc1ccc(-n2c(C)cc(C(=O)CSc3nn4c(=O)c(C(C)(C)C)nnc4s3)c2C)cc1	58.0*	78.1*	-1.9	0.4	0.7	0.2
CCN(CC)CCNC(=O)C(C)c1nn(CC)c(=O)c2ccccc12 (stereo unspecified)	·	·	4.8	·	-6.7	·
COC(=O)c1ccc(COC(=O)c2ccc(-n3cnnn3)cc2)o1	13.7	63.5*	-6.6	0.9	6.1	0.4
c1ccc2c3nnc4n(c-3nc2c1)CCCS4	-2.6	-64.2	0.3	1	5.0	1.6
Cc1cc(C(=O)OCC(=O)N2CCCC2)c2ccccc2n1	28.4	22.6	-1.4	0.7	1.4	0.8
CCCN(CC1CC1)S(=O)(=O)c1ccc(S(N)(=O)=O)cc1	65.6*	42.8	-7.0	0.3	6.7	0.6
CCOC(=O)N1CCN(C(=O)c2sc3nc(-c4ccc(F)cc4)cn3c2C)CC1	63.9*	68.7*	-8.9	0.4	9.4	0.3
Cc1c(NC(=O)COC(=O)C(c2ccc(Cl)cc2)C(C)C)c(=O)n(-c2ccccc2)n1C (stereo unspecified)	31.2	57.7*	23.5	0.7	-22.5	0.4
CCC(=O)N1CCc2cc(Br)cc(S(=O)(=O)N3CCCCCC3)c21	·	·	-4.0	·	6.9	·
NC(=O)C1(N2CCCCC2)CCN(CC(=O)Nc2ccccc2-c2ccccc2)CC1	39.9	16.9	4.2	0.6	-1.6	0.8
SMILES	CYP2C19 inh	CYP2C9 inhib	sEH act	CYP2C19 activ	sEH inhibitor	CYP2C9 act
Cc1cccc(CN2CCN(CC(=O)NCc3ccc(F)cc3)C2=O)c1	·	·	5.6	·	-6.5	·
c1ccc(Cn2ncc3c(NCc4ccco4)ncnc32)cc1	19.3	-6.4	·	0.8	·	1.1
CCOC(=O)/C(=N\Nc1ccc(Cl)cc1)c1csc(Nc2ccccc2)n1	12.3	87.1*	14.8	0.9	-13.9	0.1
CC1=C(C(=O)OCCOC(C)C)C(c2cccnc2)C2=C(CCCC2=O)N1 (stereo unspecified)	70.0*	55.7*	-13.1	0.3	12.9	0.4
Oc1ccc2ccccc2c1N=Nc1ccccn1	25.0	67.1*	1.9	0.8	0.3	0.3
N=C1N(/N=C/c2ccccc2)C(=Nc2ccccc2)C(=S)N1c1ccccc1	·	·	-1.3	·	0.9	·
COc1ccc2nc(NC(=O)C3CCN(S(=O)(=O)c4cnc[nH]4)CC3)sc2c1	21.7	34.9	·	0.8	·	0.7
C#CCOc1c(Br)cc(/C=N/O)cc1OCC	47.4	72.2*	2.1	0.5	-1.4	0.3
O=C(CSCCc1ccccn1)Nc1ccccn1	11.3	-8.0	·	0.9	·	1.1
CCN(CC)C(=O)CSc1nnc(CCN)o1	47.7	53.3*	·	0.5	·	0.5
Cn1c(Cn2nnc3ccccc32)nnc1SCC(=O)N1c2ccccc2Sc2ccccc21	32.8	51.5*	-1.0	0.7	0.8	0.5
COc1ccc(CN(C(=O)Cn2nnc3ccccc32)C(C(=O)NC(C)(C)C)c2ccco2)cc1 (stereo unspecified)	-1.1	-1.9	-7.8	1	5.5	1
COC(=O)CS(=O)(=O)c1nnc([C@H](Cc2ccccc2)NC(=O)OC(C)(C)C)o1	83.9*	77.1*	7.6	0.2	-6.0	0.2
CCOC(=O)C1=C(C)N=c2s/c(=C3\C(=O)Nc4ccccc43)c(=O)n2C1c1ccc2c(c1)OCO2 (stereo unspecified)	11.2	58.9*	3.4	0.9	-5.6	0.4
C=C(C)c1cccc(C(C)(C)NC(=O)N2CCN(CC(N)=O)CC2)c1	-11.4	0.9	-2.9	1.1	6.6	1
Cc1ccc(OCc2nc(C#N)c(NCCCn3ccnc3)o2)cc1	99.1*	90.7*	1.5	0	-0.8	0.1
COc1cc(S(=O)(=O)N2CCC(c3nc4ccccc4s3)CC2)ccc1S(=O)(=O)NC1CCCC1	·	·	10.2	·	-10.5	·
O=C(CSCc1ccccc1)NCc1ccc2c(c1)OCO2	54.2*	91.0*	4.9	0.5	-2.8	0.1
O=c1nc(NCc2ccccc2Cl)cn[nH]1	-2.7	-11.9	-4.6	1	4.7	1.1
CCOC(=O)c1c(C)[nH]c(C(=O)Nc2ccc3c(c2)OCO3)c1C	86.0*	34.5	·	0.1	·	0.7
CC1=[N+]([O-])C(C)(C)C(C)N(O)C1=O (stereo unspecified)	-16.1	-11.7	8.5	1.2	-9.4	1.1
Cc1c(NC(=O)COC(=O)Cc2ccc(Cl)cc2)c(=O)n(-c2ccccc2)n1C	4.8	9.2	·	1	·	0.9
CCOc1ccc2c(=O)c(Oc3ccccc3OCC)coc2c1	73.6*	-105.3	-5.0	0.3	0.8	2.1*
NC(=O)CSc1nnc(-c2cccc(S(=O)(=O)N3CCOCC3)c2)n1C1CCCCCC1	5.9	47.7	6.4	0.9	-8.4	0.5
C=CCn1c(SCC(=O)Nc2sccc2C(N)=O)nc2sc(CC)cc2c1=O	34.1	66.1*	-3.8	0.7	3.5	0.3
Cc1ccc(NC(=S)NC(NC(=O)C(C)(C)C)C(Cl)(Cl)Cl)c(C)c1 (stereo unspecified)	40.2	90.4*	-26.3	0.6	24.8	0.1
CCCCn1c(-c2nn(C)cc2Cl)n[nH]c1=S	52.5*	21.4	16.2	0.5	-14.3	0.8
O=C(Nc1nncs1)c1ccc(S(=O)(=O)c2ccccc2)cc1	-18.7	60.1*	-29.5	1.2	31.5	0.4
C=CCn1c(C(C)NC(=O)CCC)nc2ccccc21 (stereo unspecified)	·	·	-5.8	·	6.1	·
